From PubChem BioAssay AID623911 (Vanderbilt High Throughput Screening Facility, 2012)
Among all 2,100 compounds or so, about 770 (37%) were called active.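 The calls were made as follows: active = by-eye trace score of 1 for enhancers or -1 for inhibitors, so actives lie on both sides (some results past the limit were not filed as active); inactive = score 0, or 3 fluorescent, or 4 baseline rise.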 This is one part of the list.

The molecules below were run against G protein-activated inward rectifier potassium channel 2 (Homo sapiens) + G protein-activated inward rectifier potassium channel 1 (Homo sapiens) (UniProt P48051+P48549) (assay: GIRK1/2 thallium flux modulators, retest, confirmation, cell-based, HEK293 rmGlu8/hGIRK1/2, FluoZin-2 (AID 623911)). Settings: HEK293 rmGlu8/hGIRK1/2, thallium flux FluoZin-2; actives lie on both sides; glutamate co-added at its EC20 level.
Sequence of G protein-activated inward rectifier potassium channel 2 (Homo sapiens) + G protein-activated inward rectifier potassium channel 1 (Homo sapiens) (P48051 whole entry, looked up): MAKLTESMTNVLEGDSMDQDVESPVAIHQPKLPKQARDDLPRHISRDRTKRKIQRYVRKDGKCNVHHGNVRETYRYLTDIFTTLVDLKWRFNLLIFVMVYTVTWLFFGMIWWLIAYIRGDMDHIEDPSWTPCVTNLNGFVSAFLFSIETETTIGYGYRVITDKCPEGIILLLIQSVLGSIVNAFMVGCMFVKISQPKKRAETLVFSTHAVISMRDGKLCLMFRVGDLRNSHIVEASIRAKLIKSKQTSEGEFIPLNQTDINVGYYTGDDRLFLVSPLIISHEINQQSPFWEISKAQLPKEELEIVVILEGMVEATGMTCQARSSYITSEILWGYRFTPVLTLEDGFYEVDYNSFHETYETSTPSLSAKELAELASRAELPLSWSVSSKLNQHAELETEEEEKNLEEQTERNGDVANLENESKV
Sequence of G protein-activated inward rectifier potassium channel 2 (Homo sapiens) + G protein-activated inward rectifier potassium channel 1 (Homo sapiens) (P48549 whole entry, looked up): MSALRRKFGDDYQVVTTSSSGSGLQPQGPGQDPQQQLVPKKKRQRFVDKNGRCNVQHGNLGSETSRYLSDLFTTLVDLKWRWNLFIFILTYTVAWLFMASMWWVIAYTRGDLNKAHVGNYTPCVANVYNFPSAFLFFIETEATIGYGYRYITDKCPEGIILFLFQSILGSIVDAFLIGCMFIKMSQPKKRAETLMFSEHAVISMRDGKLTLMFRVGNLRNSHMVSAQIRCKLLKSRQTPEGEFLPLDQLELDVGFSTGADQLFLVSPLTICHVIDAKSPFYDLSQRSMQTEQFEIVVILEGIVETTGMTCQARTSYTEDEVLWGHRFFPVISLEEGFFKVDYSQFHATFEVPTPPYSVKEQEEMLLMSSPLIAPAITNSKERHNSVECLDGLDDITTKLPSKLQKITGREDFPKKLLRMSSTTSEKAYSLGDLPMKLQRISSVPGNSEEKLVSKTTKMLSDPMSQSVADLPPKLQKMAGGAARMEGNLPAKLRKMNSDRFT

| SMILES | manual score |
| --- | --- |
| CCCn1c(=O)c2ccccc2n2c(SCc3nc4ccccc4s3)nnc12 | 0 (inactive) |
| Cc1ccc(C)c(N=C2CCCN2Cc2ccccc2)c1C#N | -1 (active) |
| Fc1cc(F)c2nc(Nc3nc4c(F)cccc4s3)sc2c1 | 0.5 (inactive) |
| COc1ccc(C)cc1NC(=O)Nc1ccccc1 | 1 (active) |
| CCOC(=O)c1c(-c2ccc(C)o2)csc1NC(=S)NC(=O)N(C)C | 1 (active) |
| O=C(C1CCN(c2ncnc3c2sc2cccc(F)c23)CC1)N1CCOCC1 | 0 (inactive) |
| CCN(CC)CCN1C(=O)c2oc3ccccc3c(=O)c2C1c1ccc(C)cc1 (configuration not stated) | 0 (inactive) |
| COc1ccc(C(=O)C2C(c3ccc(-c4ccccc4[N+](=O)[O-])o3)NC(=O)NC2(O)C(F)(F)F)cc1 (configuration not stated) | -1 (active) |
| CCn1nc(C(=O)OCC(=O)N2CCc3ccccc32)c2ccccc2c1=O | -1 (active) |
| CC1(C)CC(=O)c2c(noc2-c2ccccc2)C1 | 0 (inactive) |
| COC(=O)c1ccc(C(=O)NC(=S)Nc2nc3c(s2)CCCC3)cc1 | 1 (active) |
| CN(C=O)CP(=O)(O)CCN1CCCC1=O | 0 (inactive) |
| CC(Oc1ccc2ccccc2c1)C(=O)NNC(=S)NC(=O)c1ccco1 (configuration not stated) | 1 (active) |
| Cc1cccc(OCC(O)Cn2c(=N)n(CCN3CCCCC3)c3ccccc32)c1 (configuration not stated) | -1 (active) |
| CC(C)c1nc(N2CCN(C(=O)c3ccccc3)CC2)c(C#N)c2c1COC(C)(C)C2 | -1 (active) |
| COc1ccc(-c2nnc(NC(=O)c3ccc(F)cc3)o2)cc1 | 1 (active) |
| O=C(COc1ccc(Cl)cc1Cl)Nc1ccccn1 | 0 (inactive) |
| CC(C)(C)c1ccc(C(=O)NC(=S)Nn2cnnc2)cc1 | 0 (inactive) |
| CCOC(=O)/C(C#N)=C/C1=C(N2CCCC2)CC(C)(C)OC1 | 0 (inactive) |
| N#CC(c1cccc(Cl)c1)c1ccc2c(C(F)(F)F)cc(C(F)(F)F)nc2n1 (configuration not stated) | 0 (inactive) |
| COc1ccc(-c2nnc(NC(=O)c3ccc(S(=O)(=O)N4CCc5ccccc5C4)cc3)o2)cc1 | 0 (inactive) |
| Cc1ccc(-c2cc(-c3n[nH]c(=S)o3)c3ccccc3n2)cc1 | 0 (inactive) |
| CCCCCCCCc1nc(=S)[nH][nH]1 | 0.5 (inactive) |

| SMILES | manual score |
| --- | --- |
| CCC(C)n1c(=S)[nH]c2c(sc3ccc([N+](=O)[O-])cc32)c1=O (configuration not stated) | 1 (active) |
| CCc1nc2cc(Cl)c(Cl)cc2[nH]1 | 1 (active) |
| O=C(Nc1nnc(-c2cccs2)o1)c1cccc(F)c1 | 1 (active) |
| CCCCOC(=O)c1ccc(NC(=S)NC(=O)c2c(Br)c(C)nn2C)cc1 | 0 (inactive) |
| Cc1ccc(NC(=O)c2cc(NC(=O)CCC(=O)O)ccc2N2CCCCC2)cc1 | 0 (inactive) |
| C=CCn1c(-c2cccs2)nc2ccccc21 | 0 (inactive) |
| CC(c1ccc(Cl)cc1)n1c(-c2ccc3ccccc3n2)n[nH]c1=S (configuration not stated) | 1 (active) |
| COC(=O)c1c(NC(=O)CSc2nnc(-c3cccnc3)n2Cc2ccco2)sc(C)c1C | -0.5 (inactive) |
| CCOc1ccccc1NC(=O)CSc1nnc(-c2ccccn2)n1Cc1ccco1 | 0 (inactive) |
| CC(=O)c1ccc(OC(=O)N(c2ccccc2)c2ccccc2)cc1 | 0 (inactive) |
| O=C(NC(=S)N1CCN(c2ccc(Cl)cc2[N+](=O)[O-])CC1)c1ccco1 | 1 (active) |
| CCCn1nnnc1NC(=O)c1ccc2ccccc2c1 | 1 (active) |
| COC(=O)c1sc(N2C(=O)C(O)=C(C(=O)c3ccc(C)o3)C2c2ccc(F)cc2)nc1C (configuration not stated) | 0 (inactive) |
| Cc1ccc2c(c1)NC(=O)CC(c1ccccc1)=N2 | 0 (inactive) |
| CCn1c(-c2cc(-c3cccc(OC)c3)nc3ccccc23)n[nH]c1=S | 0 (inactive) |
| CCNc1nnc(-c2ccc(C)cc2)o1 | -0.5 (inactive) |
| Fc1ccccc1NC(=S)N/N=C/c1ccccc1Br | 0 (inactive) |
| Cc1cs/c(=N\N=C\c2cccc([N+](=O)[O-])c2)n1Cc1ccco1 | 0 (inactive) |
| CC(C)Sc1nc2c(c(=O)[nH]1)C(c1cccs1)C1=C(CC(C)(C)CC1=O)N2 (configuration not stated) | -1 (active) |
| Cc1sccc1C1C(C#N)=C(N)SC(N)=C1C#N | 0 (inactive) |
| COc1ccc(NC(=O)C(=O)NNC(=O)c2cccs2)cc1 | 1 (active) |
| Cc1cc([N+](=O)[O-])ccc1NC(=S)NC(=O)Cc1ccccc1 | 0 (inactive) |
| CC(/C=N/n1c(-c2ccc(Cl)cc2)n[nH]c1=S)=C\c1ccco1 | 0 (inactive) |

| SMILES | manual score |
| --- | --- |
| CCN1CCN(c2ccc(NC(=O)CCc3c(C)nc4c(-c5ccccc5)c(C)nn4c3C)cc2)CC1 | 0 (inactive) |
| O=C(NN=C1c2ccccc2-c2ccccc21)c1cccc(Br)c1 | 1 (active) |
| Fc1ccc(/C=N/n2c(-c3cccs3)n[nH]c2=S)cc1 | 1 (active) |
| Cc1ccc(-n2ncc3c(SCc4ccccc4)ncnc32)cc1 | 1 (active) |
| CC(C)Oc1cccc(C(=O)NC(=S)N2CCN(c3ccc(C(F)(F)F)cc3[N+](=O)[O-])CC2)c1 | 1 (active) |
| Cc1ccc(-c2n[nH]c(=S)n2/N=C/c2cccs2)cc1 | 0.5 (inactive) |
| CCOC(=O)C1CCN(C(=O)N(C)C)CC1 | 0 (inactive) |
| O=C(NC(=S)Nc1ccccc1)c1cc(-c2ccccc2)nc2ccccc12 | 0 (inactive) |
| Cc1ccc(OCCCC(=O)Nc2nccs2)cc1 | 0 (inactive) |
| O=C(NC(=S)Nc1cc([N+](=O)[O-])ccc1Cl)c1ccccc1 | 0 (inactive) |
| CCC(NC(=O)c1ccccc1O)c1ccccc1 (configuration not stated) | 0 (inactive) |
| CCOC(=O)c1c(C)c(C(=O)N2CCc3ccccc3C2)c(C)n1CC | -1 (active) |
| CCC(=O)c1ccc(N2CCN(C(=O)c3cc([N+](=O)[O-])ccc3N3CCN(C)CC3)CC2)c(F)c1 | 0 (inactive) |
| C/C(=N\NC(=S)NCCc1ccccc1)c1cccs1 | 3 (inactive) |
| Cc1cccc(OCC(=O)Nc2ccccc2N2CCN(C(=O)C(C)C)CC2)c1C | -1 (active) |
| CCOC(=O)C1=C(NC(=S)NC(=O)c2ccccc2)c2ccccc2CC1(C)C | 0 (inactive) |
| CSc1nc(Sc2ccccc2)c2ccccc2n1 | 0 (inactive) |
| O=c1oc(-c2ccc(Br)o2)nc2ccccc12 | 0 (inactive) |
| CCn1cc(C(=O)N2CC=C(c3ccccc3)CC2)c(=O)c2ccc(C)nc21 | 0 (inactive) |
| O=C(C[n+]1cc(-c2ccccc2)n2c1CCC2)OCc1ccccc1 | 0 (inactive) |
| CN(C)Cc1c(O)c(Cl)cc2c3c(c(=O)oc12)CCCC3 | 0 (inactive) |
